According to PubChem BioAssay (NCATS):
Records with an inconclusive call do not appear. Calls of active or inactive are those of the source. Unless noted, the call rests on the fitted dose curve; in most records, active means well fitted curve in the direction sought with a large enough effect; inconclusive means small, poorly fitted or top-dose-only effect, or another doubt; inactive means no such curve, though single readings can be large; an effect the other way counts as inactive or inconclusive.

Legend:
[1] = MultiTox-Fluor Cytotoxicity Assay - LYMP1-002 - Live Cells (AID 955)
How it was run: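 Human lymphoblastoid LYMP1-002 cells, 2500/well in complete medium, rested 5 hr at 37 C, then exposed to compounds for 16 hr at 37 C. Live-cell protease cleavage of GF-AFC read by fluorescence (Ex/Em 405/510) after 60 min at room temperature; AC50 from Hill fits.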

[2] = MultiTox-Fluor Cytotoxicity Assay - LYMP1-002 - Dead Cells (AID 960); further: nearly all actives have a fitted effect of over 60% in size
How it was run: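 Human lymphoblastoid cells (LYMP1-002), 2500/well in complete medium, were exposed to compounds for 16 hr at 37 C. Dead-cell protease activity was read as bis-AAF-R110 fluorescence (Ex/Em 485/520), normalized to DMSO and 15 uM tetraoctylammonium bromide; AC50 from Hill fits.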

[3] = MultiTox-Fluor Cytotoxicity Assay - LYMP1-003 - Live Cells (AID 962);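 further: cytotoxic hits lower the live-cell protease signal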
How it was run: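 LYMP1-003 human lymphoblastoid cells (2500/well) in complete medium were preincubated 5 hr at 37 C, then exposed to compounds for 16 hr at 37 C. Live-cell protease cleavage of GF-AFC read by fluorescence (Ex/Em 405/510); AC50 from Hill fits.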

[4] = Cell Viability - LYMP1-003 - Assay at 24 hr (AID 963)
How it was run: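 Human lymphoblastoid LYMP1-003 cells (2500/well) were rested 5 hr at 37 C, then exposed to compounds in complete medium for 24 hr at 37 C. Cellular ATP was quantified by CellTiter-Glo luminescence, and AC50 values came from Hill fits of concentration-response data.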

[5] = MultiTox-Fluor Cytotoxicity Assay - LYMP1-003 - Dead Cells (AID 961); further: nearly all actives have a fitted effect of over 70% in size
How it was run: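 LYMP1-003 human lymphoblastoid cells (2500/well) exposed to compound 16 h at 37 C in complete medium; dead-cell protease read with bis-AAF-R110 fluorescence (Ex/Em 485/520) after 60 min at room temperature. Normalized to DMSO and 15 uM tetraoctylammonium bromide; AC50 from Hill fit.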

[6] = Cell Viability - LYMP1-003 - Assay at 40 hr (AID 964); further: series mostly up to about 92 µM; nearly all actives have a fitted effect of over 60% in size
How it was run: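 Human lymphoblastoid LYMP1-003 cells, 2500/well in complete medium, rested 5 hr at 37 C, then exposed to compounds for 40 hr at 37 C. Viability read as intracellular ATP by CellTiter-Glo luminescence; AC50 from Hill fits of concentration-response data.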

[7] = Cell Viability - LYMP2-003 (AID 965);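 further: cells exposed to compounds for 24 h before reading; nearly all actives have a fitted effect of over 50% in size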
How it was run: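 CellTiter-Glo luminescence (cellular ATP) after 24 h compound exposure at 37 C in complete medium; 2500 cells/well, 5 h settling beforehand. Concentration-response fitted to standard Hill equation for AC50. Tetraoctylammonium bromide served as positive control.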

[8] = Cell Viability - LYMP2-004 (AID 966); further: nearly all actives have a fitted effect of over 65% in size
How it was run: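 Human lymphoblastoid cells (2500/well) in complete medium were treated with compounds for 24 hr at 37 C, then intracellular ATP was measured by CellTiter-Glo luminescence. AC50 values came from Hill-equation fits of concentration-response data.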

[9] = Cell Viability - LYMP2-005 (AID 967); further: series mostly up to about 92 µM
How it was run: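 Steps: seed 2500 LYMP2-005 cells/well, incubate 5 h at 37 C, add compound, incubate 24 h at 37 C, add CellTiter-Glo, wait 30 min at RT, read luminescence. Concentration-response data fitted to Hill equation for AC50.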

[10] = Cell Viability - LYMP2-009 (AID 968); further: series mostly up to about 92 µM; nearly all actives have a fitted effect of over 55% in size
[11] = Cell Viability - LYMP2-011 (AID 969); further: nearly all actives have a fitted effect of over 60% in size
How it was run: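 Human lymphoblastoid cells (2500/well) were plated in complete medium, preincubated 5 hr at 37 C, then exposed to compounds for 24 hr at 37 C. Intracellular ATP was read by CellTiter-Glo luminescence, and AC50 came from Hill-equation concentration-response fits.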

[12] = Cell Viability - LYMP2-013 (AID 970); further: series mostly up to about 92 µM; nearly all actives have a fitted effect of over 55% in size
How it was run: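 Human lymphoblastoid cells, 2500/well, were preincubated 5 hr at 37 C, then treated with compounds for 24 hr at 37 C in complete medium. Intracellular ATP was read by CellTiter-Glo luminescence; AC50 from Hill-equation fits of concentration-response data.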

[13] = Cell Viability - LYMP2-017 (AID 972); further: series mostly up to about 92 µM; nearly all actives have a fitted effect of over 55% in size
How it was run: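 Human lymphoblastoid cells (2500/well) were seeded in complete medium, held 5 hr at 37 C, then exposed to compounds for 24 hr at 37 C. Intracellular ATP was read by CellTiter-Glo luminescence after 30 min at room temperature, with AC50 values from Hill-equation fits.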

[14] = Cell Viability - LYMP2-019 (AID 973); further: nearly all actives have a fitted effect of over 55% in size
How it was run: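 Human lymphoblastoid cells were seeded at 2500 cells/well, preincubated 5 hr at 37 C, then exposed to compounds for 24 hr at 37 C in complete medium. Intracellular ATP was measured by CellTiter-Glo luminescence; AC50 from Hill fits.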

[15] = Cell Viability - LYMP2-021 (AID 974)
How it was run: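 Human lymphoblastoid cells (2500/well) were preincubated 5 hr at 37 C, then exposed to compounds for 24 hr at 37 C in complete medium. Intracellular ATP was read by CellTiter-Glo luminescence; AC50 came from Hill-equation fits of concentration-response data.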

[16] = Cell Viability - LYMP2-023 (AID 975)
How it was run: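 Human lymphoblastoid cells (2500/well) were preincubated 5 hr at 37 C, then exposed to compounds for 24 hr at 37 C in complete medium. Cellular ATP was read by CellTiter-Glo luminescence, and AC50 came from Hill-equation fits.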

[17] = Cell Viability - LYMP2-025 (AID 976); further: series mostly up to about 92 µM
How it was run: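 Human lymphoblastoid LYMP2-025 cells (2500/well) were pre-incubated 5 hr at 37 C, then treated with compounds for 24 hr at 37 C in complete medium. Viability was read as intracellular ATP by CellTiter-Glo luminescence; AC50 from Hill fits.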

[18] = Cell Viability - LYMP2-002 (AID 977); further: series mostly up to about 92 µM
How it was run: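 Human lymphoblastoid LYMP2-002 cells, 2500 per well, exposed to compounds for 24 h at 37 C in complete medium; viability read as intracellular ATP by CellTiter-Glo luminescence, AC50 from Hill fits.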

[19] = Cell Viability - LYMP2-006 (AID 978); further: series mostly up to about 92 µM; nearly all actives have a fitted effect of over 60% in size
How it was run: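 qHTS, 1536-well; 2500 cells/well, 5 hr 37 C; cpd 24 hr 37 C; CellTiter-Glo 30 min RT; luminescence. Tetraoctylammonium bromide pos. ctrl. AC50 via Hill eqn.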

[20] = target: Pyruvate kinase PKM (Homo sapiens) (UniProt P14618); assay: qHTS Assay for Activators of Human Muscle Pyruvate Kinase (AID 954; active means well fitted curve in the direction sought with a large enough effect, not every such curve was filed as active)
Pyruvate kinase PKM (Homo sapiens), sequence (P14618 whole entry, looked up): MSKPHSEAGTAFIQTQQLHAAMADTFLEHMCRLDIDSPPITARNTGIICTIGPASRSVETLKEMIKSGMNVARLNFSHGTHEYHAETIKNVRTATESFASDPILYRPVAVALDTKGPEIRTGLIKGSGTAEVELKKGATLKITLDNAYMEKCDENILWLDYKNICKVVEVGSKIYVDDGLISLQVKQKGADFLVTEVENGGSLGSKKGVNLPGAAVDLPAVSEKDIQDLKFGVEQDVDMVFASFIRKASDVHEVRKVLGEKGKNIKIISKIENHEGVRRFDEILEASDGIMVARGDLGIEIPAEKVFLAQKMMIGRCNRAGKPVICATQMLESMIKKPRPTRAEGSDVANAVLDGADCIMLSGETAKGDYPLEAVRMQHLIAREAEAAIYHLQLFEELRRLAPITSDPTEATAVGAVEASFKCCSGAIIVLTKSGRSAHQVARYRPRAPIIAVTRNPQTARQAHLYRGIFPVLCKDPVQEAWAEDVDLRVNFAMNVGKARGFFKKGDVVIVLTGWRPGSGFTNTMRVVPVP
How it was run: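 Purified human PKM2 (0.1 nM) with 0.5 mM PEP (Km) and 0.1 mM ADP in 50 mM imidazole pH 7.2, KCl, MgCl2, 1 h at room temperature; ATP formed read by coupled luciferase luminescence. Normalized to no-enzyme/110 uM thiadiazolimine inhibition; 0.3 nM enzyme column for activation.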

Measured: Potency

Oc1ccc(Cl)cc1Cc1cc(Cl)ccc1O
inactive: [1] | [2] | [3] | [4]

COc1ccc(C(=O)c2ccccc2)c(O)c1
inactive: [1] | [2] | [5] | [3] | [4] | [6] | [7] | [8] | [9] | [10] | [11] | [12] | [13] | [14] | [15] | [16] | [17] | [18] | [19]

CC(C)(C)NC[C@H](O)COc1nsnc1N1CCOCC1
inactive: [20]

CN(C)CCC[C@@]1(c2ccc(F)cc2)OCc2cc(C#N)ccc21
inactive: [20]

O=C(O)c1ccc(S(=O)(=O)N(Cl)Cl)cc1
inactive: [1] | [2] | [5] | [3] | [4] | [6] | [7] | [8] | [9] | [10] | [11] | [12] | [13] | [14] | [15] | [16] | [17] | [18] | [19]

COc1cc([C@H]2Oc3cc([C@H]4Oc5cc(O)cc(O)c5C(=O)[C@@H]4O)ccc3O[C@@H]2CO)ccc1O
inactive: [1] | [2] | [5] | [3] | [4] | [6] | [7] | [8] | [9] | [10] | [11] | [12] | [13] | [14] | [15] | [16] | [17] | [18] | [19]

NS(=O)(=O)Cc1noc2ccccc12
inactive: [20]

C=C[C@H]1CN2CC[C@H]1C[C@@H]2[C@@H](O)c1ccnc2ccc(OC)cc12
inactive: [1] | [5] | [3] | [4] | [6] | [7] | [8] | [9] | [10] | [11] | [12] | [13] | [14] | [15] | [16] | [17] | [18] | [19]

CCCCC(CC)COC(=O)c1ccc(N(C)C)cc1 (stereo unspecified)
inactive: [1] | [5] | [3] | [4] | [6] | [7] | [8] | [9] | [10] | [11] | [12] | [13] | [14] | [15] | [16] | [17] | [18] | [19]

CCCN(CCC)S(=O)(=O)c1ccc(C(=O)O)cc1
inactive: [1] | [2] | [5] | [3] | [4] | [6] | [7] | [8] | [9] | [10] | [11] | [12] | [13] | [14] | [15] | [16] | [17] | [18] | [19]

NC(N)=NCc1cccc(I)c1
inactive: [20]

CN1CCC[C@@H]1CCO[C@](C)(c1ccccc1)c1ccc(Cl)cc1
inactive: [20]
